Screens deposited in PubChem by several laboratories.
In the library only some 3.9% were active in any assay of this set; here they are far more common.
PLCb3 inh = inhibitors of human phospholipase C beta3; Purified PLC-beta3, fluorogenic substrate, fluorescence; inhibition, % at 12.2 µM; 370,000 compounds, 0.18% hits; AID 720704; in the data active means inhibition above about 11%;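 further: 0% = median of compound wells on plate and 100% = full blocker control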
HIF activator = HIF pathway transcriptional activation; U2OS HRE-luciferase reporter, luminescence; normalized: DMSO 0%, desferrioxamine 100%; activation, % at 7.5 µM (by protocol); 300,000 compounds, 0.32% hits; AID 1910;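 active means mean activation of at least 10% of the iron chelator positive control signal, with at least half of replicates also reaching 10%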
Yeast superoxide = lowers age-related superoxide in aged yeast cells | AID 2690 | 330,000 compounds, 0.18% hits | S. cerevisiae aged cells, superoxide DHE fluorescence; active compounds read low | superoxide response (% of plate mean), % at 10 µM;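 active means superoxide response under a set limit, about three screen SD below normal, cut at about 65% in these data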;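 further: yeast aged for seven days with compound at 30 °C before DHE staining; 100% = average MFI of all compound-treated wells on the plate with controls excluded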
sPLA2-III inh = Inhibits HGIII-sPLA2 liposome hydrolysis, primary screen | AID 743126 | inhibition, % at 12.2 µM | 370,000 compounds, 0.56% hits | QFRET BODIPY PC-A2 liposome hydrolysis, fluorescence | Q9NZ20;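 active means inhibition above mean plus 3 SD of compounds lying within the high and low control bounds, cut at about 19% in these data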;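 further: 0% = median of test compound wells and 100% = no enzyme DMSO wells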
Target sequence (Q9NZ20 whole entry, looked up): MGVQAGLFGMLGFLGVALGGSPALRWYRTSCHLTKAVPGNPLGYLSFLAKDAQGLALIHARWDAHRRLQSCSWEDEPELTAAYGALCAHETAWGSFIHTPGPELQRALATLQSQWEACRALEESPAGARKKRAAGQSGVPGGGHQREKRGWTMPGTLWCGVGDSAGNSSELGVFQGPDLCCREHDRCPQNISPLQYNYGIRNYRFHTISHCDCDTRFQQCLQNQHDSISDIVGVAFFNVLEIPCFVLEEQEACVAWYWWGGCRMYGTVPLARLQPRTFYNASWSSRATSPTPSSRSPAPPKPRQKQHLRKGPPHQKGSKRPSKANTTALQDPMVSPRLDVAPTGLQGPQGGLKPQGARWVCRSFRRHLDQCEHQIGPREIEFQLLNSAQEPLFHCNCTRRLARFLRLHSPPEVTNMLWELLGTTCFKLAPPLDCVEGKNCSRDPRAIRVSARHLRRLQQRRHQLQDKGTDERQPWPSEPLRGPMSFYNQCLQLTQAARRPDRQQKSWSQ
PLCg1 inh = inhibitors of human phospholipase C gamma1; P19174; purified PLC-gamma1, fluorogenic substrate, fluorescence; inhibition, % at 12.2 µM; 370,000 compounds, 0.84% hits; AID 720700
AHR act = activates the human aryl hydrocarbon receptor | P35869 | AHR-responsive luciferase reporter cells, luminescence | activation, % at 5 µM | 320,000 compounds, 2.5% hits; in the data active means activation above about 47%;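 further: 0% = vehicle wells and 100% = reference agonist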
PLCgamma1 ctr = counter-screen for PLC-beta3 inhibitors: inhibitors of human PLC-gamma1 | shares compounds with PLCg1 inh | purified PLC-gamma1, fluorogenic substrate, fluorescence | inhibition, % at 12.3 µM | 3,300 compounds, 3.1% hits
PLCbeta3 conf = confirmation of human PLC-beta3 inhibitors; purified PLC-beta3, fluorogenic substrate fluorescence; inhibition, % at 12.3 µM; 3,300 compounds, 1% hits; AID 743261; shares compounds with PLCg1 inh; in the data active means inhibition above about 11%
The depositor's hits bear a star; · = no result shown. Unless noted, no stated cut-off is given here; in the data, active means inhibition above about 9.5%; inactive means the rest.

SMILES | PLCb3 inh | HIF activator | Yeast superoxide | sPLA2-III inh | PLCg1 inh | AHR act | PLCgamma1 ctr | PLCbeta3 conf
O=C(/C=C/c1ccc(Cl)cc1)NC1CC2CCC1C2 (stereo not given) | 3 | 3 | 105 | 3 | 2 | 3 | · | ·
CCCOc1ccc(C(=O)Nc2cccnc2)cc1 | -4 | 4 | 100 | 3 | -1 | 7 | · | ·
Cc1cccc(NC(=O)N2CCCC2C(=O)NCc2cccs2)c1 (stereo not given) | 5 | 0 | 110 | 1 | 12* | 1 | -4 | 1
Oc1ccc(Cl)cc1-c1cc(-c2ccccc2Cl)[nH]n1 | 2 | 1 | 110 | -21 | 1 | 28 | · | ·
O=C(CSc1nnc(-c2cccnc2)n1Cc1ccco1)Nc1ccc(Cl)c(Cl)c1 | 0 | · | · | -20 | 1 | · | · | ·
Cc1ccccc1-c1nnn(Cc2ccc(F)cc2Cl)n1 | 2 | 2 | 90 | 8 | 11* | 1 | -9 | -7
COC(=O)CCCCCCCCC(O)CN1CCCCC1 (stereo not given) | 12* | 0 | 97 | 9 | 3 | 2 | -7 | -4
C#CCN1CC(N(C)CCOC(=O)c2ccc(F)cc2)CS1(=O)=O (stereo not given) | 2 | · | · | 4 | 5 | · | · | ·
CCOC(=O)N1CCN(Cc2nc3cc(NC(=O)C(C)C)ccc3n2C)CC1 | -2 | 2 | 107 | 10 | 12* | 1 | -8 | -8
COC(=O)c1cccc(OCCCN2CCC(C(O)(c3ccccc3)c3ccccc3)CC2)c1 | 5 | · | · | -22 | 9.7* | · | -2 | -5
COc1ccc(C(=O)N2CCC(O)(c3ccc(F)cc3)CC2)cc1OC | 4 | -2 | 92 | 2 | 10* | -3 | -5 | -3
O=C(/C=C/c1ccc(O)c(O)c1)c1ccc(S(=O)(=O)N2CCCCCC2)cc1 | 7 | 0 | 92 | 8 | 11* | -1 | -1 | -2
CCOC(=O)NC(=O)c1cn(Nc2ccccc2)c(=O)[nH]c1=O | -3 | 0 | 107 | 1 | 10* | -3 | 0 | 0
Cc1ccc(OCCCCn2ccnc2)c(Cl)c1 | 2 | 1 | 103 | -19 | 0 | 17 | · | ·
COc1ccc(Cn2c(NC(=O)c3ccccc3)nc(Cc3ccccc3)c2Cc2ccccc2)c(OC)c1 | -22 | · | · | -3 | -16 | · | · | ·
COC(=O)CC1C(=O)NCCN1C(=O)CSc1nnc(Nc2ccc(C)cc2)s1 (stereo not given) | -1 | 1 | 92 | 8 | 4 | 1 | · | ·
Nc1c(-c2ccc(F)cc2)nc2ncccn12 | -24 | · | · | 10 | -22 | · | · | ·
COC(=O)C1=C(C)NC(=O)NC1c1ccccc1Cl (stereo not given) | 6 | -8 | 92 | 6 | 11* | -1 | -7 | -1
Cc1ccc(-n2c(SCc3cccc(F)c3)nc3ccccc3c2=O)cc1 | -3 | · | · | 8 | -3 | · | · | ·
C=C1CC2C=C(NC(C)=O)CC(C1)C2 (stereo not given) | 4 | 0 | 80 | 14 | 12* | 1 | -42 | -1
O=C(Nc1ccccc1Oc1ccsc1C(=O)O)c1ccccc1F | 2 | 1 | 93 | -2 | 4 | 8 | · | ·
CC1(C)Oc2ccc(NC(=O)C3COc4ccccc4O3)cc2O1 (stereo not given) | -4 | -2 | 111 | 2 | -6 | 41 | · | ·
CC(=O)N1CCN(c2ccc(N3CCN(Cc4ccccc4)[C@H](C)C3)c(C)c2)[C@H](C)C1 | 1 | · | · | 8 | -2 | · | · | ·
CS(=O)(=O)N(Cc1ccccc1)c1ccc(C(=O)NC2CCCCC2O)cc1 (stereo not given) | 4 | 1 | 113 | -1 | 9.5* | 10 | 0 | -3
CC(=O)c1cc(-c2ccc(F)cc2)n(CCC(=O)NC(C)(C)C)c1C | 7 | 0 | 118 | 3 | 21* | 0 | 1 | 5
SMILES | PLCb3 inh | HIF activator | Yeast superoxide | sPLA2-III inh | PLCg1 inh | AHR act | PLCgamma1 ctr | PLCbeta3 conf
CCOc1ccc(NC(=S)N(Cc2ccc(Cl)cc2)Cc2ccco2)cc1 | 0 | 0 | 96 | 4 | 7 | 6 | · | ·
O=C(Nc1ccccc1)C1CCN(C(=O)c2ccccc2)CC1 | 12* | 0 | 102 | 6 | 7 | 3 | -8 | -4
Cc1cccc(NC(=O)C(=O)NCC2CCCN2S(=O)(=O)c2cccs2)c1 (stereo not given) | -6 | · | · | -12 | 9.5* | · | -4 | -5
CN(C)S(=O)(=O)c1ccc2c(c1)Cc1cc(S(=O)(=O)N(C)C)ccc1-2 | -5 | 0 | 176 | -4 | -2 | -1 | · | ·
Cc1onc(-c2c(Cl)cccc2Cl)c1NC(=O)NN(C)C | -8 | 0 | 102 | 9 | 0 | 0 | · | ·
Cc1ccc(CNC(=O)C(C)OC(=O)c2ccco2)cc1 (stereo not given) | 2 | 0 | 83 | 3 | 13* | -2 | 4 | 2
COc1ccc(CCNC(=S)NC(=O)c2cccc([N+](=O)[O-])c2)cc1OC | 0 | 1 | 95 | -2 | 0 | 32 | · | ·
COc1ccc(S(=O)(=O)N2CCN(C(=O)c3ccc4ccccc4n3)CC2)cc1 | -10 | · | 96 | 12 | -2 | 8 | · | ·
CCC[C@H]1[C@@H](NCc2cccs2)CC[C@@]23CCCN2C(=O)CCC[C@@H]13 | 2 | · | · | 3 | 3 | · | · | ·
CCCCN1C(=O)C(CC(=O)NCc2ccco2)CC(C(=O)N(CC)CC)=C1C (stereo not given) | 0 | · | · | 5 | 2 | · | · | ·
Nc1ccc(C(=O)N/N=C\C=C\c2cccc([N+](=O)[O-])c2)cc1 | 16* | 0 | 93 | 9 | 15* | -3 | -17 | 2
CN1CCOc2ccc(S(=O)(=O)NCCc3ccc(Cl)cc3)cc21 | -7 | -1 | 104 | -16 | 13* | 3 | 4 | 0
O=C(O)CCSc1nnc(COc2ccc([N+](=O)[O-])cc2)n1-c1ccccc1 | -3 | 2 | 103 | 4 | 11* | 0 | 0 | 2
Cc1ccccc1-c1nc(-c2ccccn2)no1 | 5 | -7 | 120 | 4 | 4 | 29 | · | ·
Clc1ccc(Oc2nc3c(Cl)cccc3s2)cc1Cl | -5 | 2 | 93 | -2 | -1 | 31 | · | ·
CCCC[C@H]1C2CC(OC(=O)Nc3ccc(Cl)cc3)C(C2)[C@H]2CCCCN21 (stereo not given in full) | 1 | · | · | 4 | 1 | · | · | ·
CCCCn1c(N)c(N(CC(C)C)C(=O)CSc2nnc(C)n2-c2ccccc2)c(=O)[nH]c1=O | -11 | · | · | -11 | 1 | · | · | ·
